The list is not random: actives were taken first. Their share in the collection is about 2.9%.
ATXN2 expr inh – Primary qHTS for Inhibitors of ATXN expression. 0.72% of 360,000 active. Potency, µM (titrated, usually from 57 µM), for the others: at the highest dose activity change, negative = inhibition, actives largely listed as inhibitors. HEK-293 ATXN2-luciferase reporter, luminescence, 24 h. AID 1745845, 2022; also: % is scaled to controls: 0 for no effect and ±100 for the full control effect; nearly all actives have a fitted effect of over 55% in size
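ATXN2-luciferase reporter cells (luciferase flanked by upstream and downstream ATXN2 gene portions) were treated 24 h at 37 °C with compounds at up to 57 uM. SteadyGlo luminescence gave expression; GF-AFC fluorescence gave viability.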
Nrf2 block – Nrf2 qHTS screen for inhibitors; A549 ARE-Fluc reporter, luciferase luminescence, 18-24 h; Potency, µM (doses to about 46 µM), for the others: at the top dose activity change, negative = inhibition, usual class: inhibitors; 2.1% of 360,000 active; also: % is scaled to controls: 0 for no effect and ±100 for the full control effect; nearly all actives have a fitted effect of over 60% in size
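Nrf2 activity is the BugLite luminescence, read 15 min after reagent at room temperature, following CellTiter-Fluor cytotoxicity readout (30 min, 37C). Compound titrations were applied for 18-24 h to 5000 A549 ARE_Fluc cells/well in 5% FBS OPTI-MEM.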
ATXN viability – Viability Counterscreen for Primary qHTS for Inhibitors of ATXN expression. Potency, µM (highest dose often 56.7 µM), most hits filed as cytotoxic. 0.49% of 400,000 active. S2 cells (HEK-293 line with an ATXN2-luciferase reporter) viability, CellTiter-Fluor protease fluorescence, 24 h; also: nearly all actives have a fitted effect of over 40% in size
Nrf2 ARE act – qHTS of Nrf2 Activators. Potency, µM (highest dose often 46.1 µM), inactives show at the top dose activation, actives largely listed as activators. 0.31% of 410,000 active. AID 624171, 2012. AREc32 ARE-luciferase reporter (MCF7-derived line), luminescence, 24 h; also: % of control where 0% means no effect; nearly all actives have a fitted effect of over 65% in size
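ARE-driven firefly luciferase activity in AREc32 cells measured after a 24 hr compound exposure at 37 deg C, using Steady-Glo reagent and a 30 min room-temperature hold.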
A549 tox-1 – Nrf2 qHTS screen for inhibitors: counterscreen for cytotoxicity. A549 ARE-Fluc cells, CellTiter-Fluor viability, 18-24 h. Potency, µM (highest dose often 46 µM), for inactives: at the highest dose activity change, negative = cytotoxicity, actives largely listed as inhibitors. 0.16% of 390,000 active; also: % is scaled to controls: 0 for no effect and ±100 for the full control effect
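Cytotoxicity counterscreen: CellTiter-Fluor fluorescence was measured in A549 ARE_Fluc cells after 18-24 h of compound exposure in a concentration series. The subsequent BugLite luminescent read reports ARE-luciferase activity.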
FLuc enzyme inh – Nrf2 qHTS screen for inhibitors: Purified Fluc Biochemical Counterscreen for Hit Validation | shares compounds with Nrf2 block | purified firefly luciferase, luminescence inhibition | Potency, µM (highest dose often 57.5 µM), without a hit: at the highest dose activity change, negative = inhibition, usual class: inhibitors | 4% of 1,400 active | AID 720522, 2013; also: % is scaled to controls: 0 for no effect and ±100 for the full control effect; nearly all actives have a fitted effect of over 65% in size
Target sequence (P08659 whole entry, looked up): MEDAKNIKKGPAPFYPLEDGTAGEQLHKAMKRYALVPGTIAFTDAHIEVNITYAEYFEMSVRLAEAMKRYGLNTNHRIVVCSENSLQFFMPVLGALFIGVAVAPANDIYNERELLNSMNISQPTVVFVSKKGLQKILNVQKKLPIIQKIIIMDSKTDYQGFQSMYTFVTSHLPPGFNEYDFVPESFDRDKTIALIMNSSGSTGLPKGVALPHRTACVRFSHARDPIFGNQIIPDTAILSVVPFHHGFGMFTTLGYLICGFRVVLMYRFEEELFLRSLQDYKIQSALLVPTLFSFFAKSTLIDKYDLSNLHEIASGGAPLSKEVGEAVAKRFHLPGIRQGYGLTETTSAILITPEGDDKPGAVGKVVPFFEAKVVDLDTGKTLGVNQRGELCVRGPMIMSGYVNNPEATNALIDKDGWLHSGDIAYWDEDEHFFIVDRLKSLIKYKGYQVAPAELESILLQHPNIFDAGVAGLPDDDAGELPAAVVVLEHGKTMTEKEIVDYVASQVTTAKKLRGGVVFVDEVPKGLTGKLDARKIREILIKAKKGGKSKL
A549 tox-2 – Nrf2 qHTS screen for inhibitors: A549 ARE-Fluc Cytotoxicity Counterscreen for Hit Validation. shares compounds with Nrf2 block. A549 ARE-Fluc cells, cytotoxicity counterscreen. Potency, µM (series often up to 46.1 µM), inactives show at the highest dose activity change, negative = cytotoxicity, actives largely listed as inhibitors. 2% of 1,400 active. AID 720523, 2013;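 also: cells exposed to compounds for 18 to 24 hours; % is scaled to controls: 0 for no effect and ±100 for the full control effect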
ARE-Fluc inh – Nrf2 qHTS screen for inhibitors: Nrf2 A549 ARE-Fluc Confirmation Assay for Hit Validation. AID 720524, 2013. Potency, µM (top dose mostly 46.1 µM), for inactives: at the top dose activity change, negative = inhibition, usual class: inhibitors. 74% of 1,400 active. A549 ARE-firefly luciferase reporter, luminescence. shares compounds with Nrf2 block; also: % is scaled to controls: 0 for no effect and ±100 for the full control effect; nearly all actives have a fitted effect of over 65% in size
Numbers without * were called inactive; i = inactive; ? = inconclusive; · = not tested or not shown. Calls follow the shape of the dose curve; as a rule, active = well fitted curve in the direction sought with a large enough effect; inconclusive = small, poorly fitted or top-dose-only effect, or another doubt; inactive = no such curve, though single readings can be large; an effect the other way counts as inactive or inconclusive. Potency is read from the fitted curve at half-maximal effect.

SMILES | ATXN2 expr inh | Nrf2 block | ATXN viability | Nrf2 ARE act | A549 tox-1 | FLuc enzyme inh | A549 tox-2 | ARE-Fluc inh
Cc1cc(C2=NNC(=NC3CC3)SC2)c(C)n1-c1ccccc1F | 0.28µM* | 0.92µM* | i | -3% | -4% | 3% | -10% | ·
CCOC(=O)c1ccccc1NC(=O)[C@@H]1CCCN1C(=O)OC(C)(C)C | · | 5% | ? | 0% | -1% | · | · | ·
CCOc1ccc(OCc2ccc(C(=O)NN=Cc3ccc[nH]3)cc2)cc1 | ? | 1.8µM* | ? | 3% | ? | -10% | ? | 1.8µM*
O=C(CSc1ncnc2c1cnn2-c1ccc(F)cc1)NC1CCCC1 | -12% | 5.2µM* | i | 1% | 1% | -11% | 0% | ?
CCc1nc2ccccc2c(C(=O)OCC(=O)NCc2ccc3c(c2)OCO3)c1C | -4% | 1% | i | 0% | 0% | · | · | ·
Nc1nc(-c2ccco2)nn1C(=O)c1ccc([N+](=O)[O-])cc1 | 7% | -2% | i | 1% | 2% | · | · | ·
COc1cccc(CN(C)C(=O)c2cccc(S(=O)(=O)N3CCN(c4ccccc4)CC3)c2)c1OC | ? | 7.3µM* | i | 0% | ? | 0% | ? | 0.12µM*
CO/N=C/c1ccc(N2CCN(C(=O)c3ccc(Cl)cc3Cl)CC2)c([N+](=O)[O-])c1 | -31% | 6.5µM* | i | 0% | -28% | -1% | -22% | 12µM*
CCCCCOc1ccc(Br)cc1CSC(=N)N | · | ? | · | -4% | -6% | · | · | ·
COc1cc([N+](=O)[O-])cc(/C=N/NC(=O)c2ccc(NC(=O)c3ccc(C)cc3)cc2)c1O | ? | 4.6µM* | ? | 0% | ? | -16% | ? | 6.5µM*
Cc1cc(C)c(CN2CCN(C(=O)Cn3cnc4c(OCc5ccccc5)ncnc43)CC2)c(C)c1 | 0% | 3.7µM* | ? | 1% | -14% | 2% | -11% | 6.5µM*
COc1ccc(-c2cc(CCCC(=O)NCc3ccccn3)no2)cc1 | 13% | 7% | i | -3% | 12% | · | · | ·
O=C(NCc1cnc2ccccn12)C1CCC(=O)N(Cc2ccccc2F)C1 (stereo not drawn) | 0% | 20% | i | 0% | -4% | · | · | ·
Cc1cc2c([nH]c3ccccc32)c2c1OC(C)(C)C=C2 | 25% | ? | i | 4% | -1% | · | · | ·
CN(CCOc1ccc(Cl)cc1)C(=O)c1cccc(S(=O)(=O)N2CCN(c3ccccc3)CC2)c1 | -27% | 5.8µM* | i | 0% | ? | 0% | -14% | 23µM*
CN(CCOc1ccccc1)C(=O)c1ccc(Cl)c(S(=O)(=O)N2CCCCC2)c1 | · | ? | i | 0% | -3% | · | · | ·
Cc1cccc(C)c1-n1nnnc1SCc1nc(N)nc(N(C)C)n1 | -16% | · | i | 0% | · | · | · | ·
CC(=O)c1c(C)[nH]c(C(=O)OCC(=O)Nc2ccccc2Cl)c1C | -9% | 5.8µM* | i | 5% | -12% | -24% | -4% | 5.8µM*
Cc1noc2ncnc(N3CCN(c4cccc(C(F)(F)F)c4)CC3)c12 | · | 8.2µM* | · | -1% | -1% | 2% | -5% | 8.2µM*
CC1(C)CC2CC(C)(CN2C(=O)COC(=O)c2ccccc2C(F)(F)F)C1 (stereo not drawn) | · | 3.7µM* | i | 0% | -14% | 0% | -1% | -24%

Screening results deposited in PubChem BioAssay by National Center for Advancing Translational Sciences (NCATS).
